Holding throughout (experiment): NCI-60 one-dose screen, 48 h (100 = growth as untreated, 0 = no growth, -100 = all killed)
Common to all, as to conditions: 10 µM unless noted

Test [1] has as its system T-47D breast.
The subject of test [2] is BT-549 breast.
Test [3] relates to MDA-MB-435 melanoma.
Test [4] has as its system SW-620 colon.
Test [5] relates to MCF7 breast.
Test [6] has as its system HCT-116 colon.
For test [7], the system named is HCC-2998 colon.
In test [8] the test system is KM12 colon.

Compounds without any hit were thinned out: in the full panel of roughly 83,000, 20% have a hit.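 48-hour exposure, single concentration, 96-well plates; percent growth endpoint where 0 means no net growth. Active: below 10.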 Values without a mark were called inactive. Active and inactive are the calls of the source.

For 18 molecules, growth results are on record in PubChem BioAssay (NCI).

`O=C1CC2(O)CSc3nc(=O)cc(n32)N1` (stereo unspecified): the growth in test [1] was 104%; in test [2], 107%; in test [3], 100%; in test [4] it was 112%; in test [5], 96%; in test [6] it was 106%. Further, the growth was 120% in test [7] and 102% in test [8].
Consider `C=C(C)c1ccc(/C=N/NC(N)=S)cc1`, for which the growth is 67.2% in test [1]; 99.4% in test [2]; 87% in test [3]; 97.9% in test [4]; 51.1% in test [5]; 84.5% in test [6]. The growth in test [7] is 110%; in test [8], 55.4%.
`CN1CCN(Cc2ccc(NC(=O)c3cccc(C#Cc4cnc(N)c5ncccc45)c3F)cc2C(F)(F)F)CC1`: the growth is 79.9% in test [1]; 62% in test [2]; -82.7% (active) in test [3]; -49.9% (active) in test [4]; -65.1% (active) in test [5]; -67.5% (active) in test [6]. The results for the growth in test [7] and in test [8] were 67.3% and 1.2% (active), respectively.
For `CCN(CC)c1ccc(C(=N)c2ccc(N(C)C)cc2)cc1`, the growth is -13.6% (active) in test [1]; 28.9% in test [2]; 2% (active) in test [3]; -18.6% (active) in test [4]; 2.36% (active) in test [5]; 1.67% (active) in test [6]. In addition, the growth is 15.4% in test [7] and -8.02% (active) in test [8].
Regarding `COc1ccc2nc(C)cc(Nc3ccccc3O)c2c1`, the growth is 44% in test [1]; 35% in test [2]; 64.4% in test [3]; 82% in test [4]; 67.7% in test [5]; 29.9% in test [6]. The growth in test [7] is 112%; in test [8], 86.9%.
For `C[C@]12CCc3nc(Nc4ccc(O)cc4)sc3C1=CC[C@@H]1[C@@H]2CC[C@]2(C)/C(=N/NC(N)=S)CC[C@@H]12`, the growth was -31.6% (active) in test [1]; 9.89% (active) in test [2]; -68.5% (active) in test [3]; -62% (active) in test [4]; -35% (active) in test [5]; -81% (active) in test [6]. In addition, the growth was -18.2% (active) in test [7] and -64.9% (active) in test [8].
Consider `COc1cccc2nc(Nc3cccc(NC(=O)c4ccc(N5CCN(C)CC5)c(C(F)(F)F)c4)c3)ccc12`, for which the growth in test [1] was 36.7%; in test [2], 67%; in test [3] it was 19.9%; in test [4], -33.3% (active); in test [5], -12.9% (active); in test [6], 6.56% (active). For the same molecule, the growth in test [7] was -7.74% (active); in test [8] it was -7.59% (active).
As to `CNC(=O)c1cc(Oc2ccc(NC(=O)c3nc(S(C)(=O)=O)sc3-c3ccc(F)cc3)cc2)ccn1`, the growth in test [1] was 26.3%; in test [2], 105%; in test [3] it was 98.2%; in test [4], 104%; in test [5], 29.5%; in test [6] it was 85.3%. Besides, the growth was 80.2% in test [7] and 25.3% in test [8].
Regarding `Fc1ccc2nc(-c3ccc(-c4noc(-c5ccc(Cl)cc5)n4)cc3)[nH]c2c1`, the growth was 92.9% in test [1]; 93.9% in test [2]; 105% in test [3]; 107% in test [4]; 105% in test [5]; 95.6% in test [6]. For the same molecule, the growth in test [7] is 106%; in test [8], 93.1%.
Regarding `Cc1n(Cc2ccc3ccccc3n2)cc[n+]1Cc1ccc2ccccc2c1`, the growth in test [1] is 0.908% (active); in test [2] it was -0.0129% (active); in test [3], 0.529% (active); in test [5], 4.65% (active); in test [6] it was 4.92% (active); in test [7], 19.8%.
As for `CC(=O)c1c(C)nc(-c2cc(C)cc(Cl)c2)nc1-c1cccc(Oc2ccccc2)c1`, the growth is 72.3% in test [1]; 64.3% in test [2]; -4.76% (active) in test [3]; 43.5% in test [5]; 30.5% in test [6]; 77.6% in test [7]. Also, in test [8], the growth was 30.7%.
For `COc1ccc(/C(=C\c2cc(OC)c(OC)c(OC)c2)C(=O)Nc2nc3ccc(Cl)cc3s2)cc1`, the growth was 86.7% in test [1]; 98.3% in test [2]; 100% in test [3]; 98.9% in test [5]; 86.8% in test [6]; 104% in test [7].
Regarding `CCCC(CCC)NCC(O)c1cc(-c2ccc(C(F)(F)F)cc2)nc(C(F)(F)F)c1` (stereo unspecified), the growth in test [1] was -80.5% (active); in test [2], 48.2%; in test [3], -48.1% (active); in test [4], -56.6% (active); in test [5] it was -85.1% (active); in test [6] it was -70.8% (active). In test [8], the growth is -85.4% (active).
`COC(=O)c1ccc(NC(N)=NCCC(C)(C)c2ccc(C(F)(F)F)cc2)nc1`: the growth in test [1] was -3.4% (active); in test [2], 42.6%; in test [3] it was 50.1%; in test [5] it was 10%; in test [6] it was 8.17% (active); in test [7], -54% (active).
For the molecule `COc1ccc(/C=C(/C(=O)N2CCN(c3ccccc3)CC2)c2cc(OC)c(OC)c(OC)c2)cc1N`, the growth in test [1] is 65.3%; in test [2], 9.88% (active); in test [3], -48.7% (active); in test [5] it was 19.9%; in test [6], 9.1% (active); in test [7], 25.3%. In addition, the growth in test [8] was 14.4%.
For the molecule `O=C1C=CC(=O)N1CO`, the growth in test [1] is 132%; in test [2], 116%; in test [3], 127%; in test [5], 104%; in test [6], 104%; in test [7], 107%.
On to `CC[C@H](Nc1nc(N)nc(N)c1Cl)c1nc2cccc(NCc3ccc(C(=O)NO)cc3)c2c(=O)n1-c1ccccc1`, for which the growth was 6.8% (active) in test [1]; 37.4% in test [2]; -51.2% (active) in test [3]; 13% in test [5]; -63.6% (active) in test [6]; -14.4% (active) in test [7]. For the same molecule, the growth in test [8] is -38.3% (active).
Consider `SCc1ccc(CS)cc1`, for which the growth in test [1] is 101%; in test [2] it was 92.3%; in test [3], 111%; in test [4], 102%; in test [6] it was 100%; in test [7] it was 101%. Besides, the growth in test [8] was 114%.
